According to PubChem BioAssay (EPA / NIEHS):
Calls of active or inactive are those of the source. The calls were made as follows: active = hit-call score of the fitted dose curve at least 0.9, where 1 is the maximum; inactive = score below 0.9.

Experiment: ATG_GLI_CIS: Attagene CIS-FACTORIAL HepG2 Assay for human Zinc Finger Protein GLI1 (AID 2282945)
Conditions: HepG2, Attagene cis-factorial reporter mRNA, GLI element; actives raise or lower the signal
Method: ATG_CIS is a cell-based, multiplexed-readout assay that uses HepG2, a human liver cell line, with measurements taken at 24 hours after chemical dosing in a 24-well plate.ATG_GLI_CIS is one of 52 assay component(s) measured or calculated from the ATG_CIS assay. It is designed to make measurements of mRNA induction, a form of inducible reporter, as detected with fluorescence intensity signals by Reverse transcription polymerase chain reaction (RT-PCR) and Capillary electrophoresis technology.Data from the assay component ATG_GLI_CIS was analyzed into 1 assay endpoint. This assay endpoint, ATG_GLI_CIS, was analyzed with bidirectional fitting relative to DMSO as the negative control and baseline of activity. Using a type of inducible reporter, measures of mRNA for gain or loss-of-signal activity can be used to understand the reporter gene at the transcription factor-level as they relate to the gene GLI1. Furthermore, this assay endpoint can be referred to as a primary readout, because this assay has produced multiple assay endpoints where this one serves a reporter gene function. To generalize the intended target to other relatable targets, this assay endpoint is annotated to the dna binding intended target family, where the subfamily is zinc finger.
Human liver HepG2 cells are transiently transfected with multiple reporter transcription units (MRTUs) in 6-well plates using FuGene 6 reagent (Roche; 3 ml FuGene/1 mg DNA). The MRTU constructs are regulated by a cis-regulating element (promoter). […] A major difference between the CIS and TRANS system is that in CIS activities of endogenous TFs are measured, whereas the TRANS assay evaluates changes in activities of exogenous, chimeric NR-Gal4 proteins. […] At the end of 24 hour incubation, total RNA was isolated using TriZol reagent (Invitrogen). The isolated RNA is then reverse-transcribed using oligo(dT) primer and Mo-MLV reverse transcriptase (Invitrogen) with DNAse I (Ambion) treatment for 30 min. The one-tenth of the produced cDNA was amplified by PCR using Taq DNA polymerase (Invitrogen) and two reporter sequence-specific primers. The PCR products were fluorescently labeled by primer extension with 6-arboxyfluorescein (6-FAM) 5'-labeled reporter sequence-specific primer (2 min at 95 C, 20 s at 68 C and 10 min at 72 C) and these products were digested with 5U of HpaI (New England Biolabs) for 2h at 37 C. The fragments were purified using Qiaquick PCR columns (Qiagen), analyzed on an ABI 3130xL genetic analyzer (Applied Biosystems) with peak positions identified by using a set of X-rhodamine (ROX)-labeled MapMarker1000 molecular weight standards (BioVentures). The raw capillary electrophoresis data was processed using Attagraph software (Attagene).

SMILES	outcome	AC50
FC(F)(F)C(F)(F)C(F)(F)C(F)(F)C(F)(F)C(F)(F)CCS	inactive	
OCC(F)(F)C(F)(F)C(F)(F)C(F)(F)C(F)(F)C(F)F	inactive	
OCC(F)(F)C(F)(F)C(F)(F)C(F)(F)C(F)(F)C(F)(F)F	inactive	
FC(F)(F)C(F)(F)C(F)(F)C(F)(F)CCI	inactive	
C=CC(=O)OCC(F)(F)C(F)(F)C(F)(F)C(F)(F)COC(=O)C=C		81.1 µM (active)
COC(=O)C1CCC(C(=O)OC)CC1 (stereo not given)	inactive	
CCCCCC=O	inactive	
O=C(O)C(F)(F)C(F)(F)C(F)(F)C(F)(F)F	inactive	
CN(C)Cc1ccccc1O	inactive	
CCc1ccc(C(c2ccc(CC)cc2)C(Cl)Cl)cc1	inactive	
c1ccc(B(c2ccccc2)c2ccccc2)cc1	inactive	
O=C(O)C(F)(F)C(F)(F)C(F)(F)C(F)(F)C(F)(F)C(F)(F)C(F)(F)C(F)(F)C(F)(F)C(F)F	inactive	
O=C(O)C(F)(F)C(F)(F)C(F)(F)C(F)(F)C(F)(F)C(F)(F)C(F)(F)C(F)(F)Cl	inactive	
CC(C)c1ccccc1N	inactive	
CCCCNc1ccccc1	inactive	
C#C[C@]1(O)CC[C@H]2[C@@H]3CCc4cc(OC)ccc4[C@H]3CC[C@@]21C	inactive	
Nc1ccc(Oc2cccc(Oc3ccc(N)cc3)c2)cc1		178 µM (active)
FC(F)(F)C(F)(F)C(F)(F)CI	inactive	
C1COCCN1	inactive	
Nc1cc(Cl)c(N)c(Cl)c1	inactive	

SMILES	outcome	AC50
CCCCCCCOC(=O)c1ccccc1C(=O)OCCCCCCC	inactive	
CCCCCCOC(=O)c1ccccc1O	inactive	
C=C(C)C(=O)OCC(F)(F)C(F)(F)C(F)(F)C(F)(F)C(F)(F)C(F)(F)C(F)(F)F	inactive	
c1ccc(-c2ccccc2-c2ccccc2)cc1	inactive	
CCO[Si](CCC(F)(F)C(F)(F)C(F)(F)C(F)(F)C(F)(F)C(F)(F)F)(OCC)OCC	inactive	
O=C(O)C(F)(F)C(F)(F)F	inactive	
Nc1ccc(S(=O)(=O)Nc2nccs2)cc1	inactive	
C=CC(F)(F)C(F)(F)C(F)(F)C(F)(F)C(F)(F)C(F)(F)C(F)(F)C(F)(F)C=C	inactive	
O=S(=O)(O)c1ccc2ccccc2c1	inactive	
FC(F)(F)C(F)(F)C(F)(F)C(F)(F)C(F)(F)C(F)(F)C(F)(F)C(F)(F)F	inactive	
FC(F)(Br)C(F)(F)C(F)(F)C(F)(F)C(F)(F)C(F)(F)Br	inactive	
COC(OC(C)=O)c1ccccc1 (stereo not given)	inactive	
OCCCC(F)(F)C(F)(F)C(F)(F)F	inactive	
O=P(O)(O)OCCC(F)(F)C(F)(F)C(F)(F)C(F)(F)C(F)(F)C(F)(F)F	inactive	
FC(F)(F)C(F)(F)C(F)(F)N(C(F)(F)C(F)(F)C(F)(F)F)C(F)(F)C(F)(F)C(F)(F)F	inactive	
CCCCCCS	inactive	
CCCCCCOC(=O)c1ccccc1	inactive	
O=C(O)C(F)(F)C(F)(F)C(F)(F)F	inactive	
FC(F)(F)C(F)(F)C(F)(F)C(F)(F)C(F)(F)C(F)(F)C(F)(F)I	inactive	
O=C(O)C(F)(OC(F)(F)C(F)(OC(F)(F)C(F)(OC(F)(F)C(F)(F)C(F)(F)F)C(F)(F)F)C(F)(F)F)C(F)(F)F (stereo not given)	inactive	
